PubChem BioAssay (Tox21)
Active and inactive are the calls of the source. A call without a number means that no potency is given here. Calls come from the whole dose curve.
Potency is the fitted concentration of half-maximal effect.

These compounds were tested against Estrogen receptor (Homo sapiens) (UniProt P03372) (assay: qHTS assay to identify small molecule agonists of the estrogen receptor alpha (ER-alpha) signaling pathway in the presence of an antagonist (AID 1259383; note: nearly all actives have a fitted effect of over 15% in size)). Conditions: VM7Luc4E2 cells, ERE-luciferase, +ICI-182,780, 22 h; series mostly up to 92.4 µM.
Sequence of Estrogen receptor (Homo sapiens) (P03372 whole entry, looked up): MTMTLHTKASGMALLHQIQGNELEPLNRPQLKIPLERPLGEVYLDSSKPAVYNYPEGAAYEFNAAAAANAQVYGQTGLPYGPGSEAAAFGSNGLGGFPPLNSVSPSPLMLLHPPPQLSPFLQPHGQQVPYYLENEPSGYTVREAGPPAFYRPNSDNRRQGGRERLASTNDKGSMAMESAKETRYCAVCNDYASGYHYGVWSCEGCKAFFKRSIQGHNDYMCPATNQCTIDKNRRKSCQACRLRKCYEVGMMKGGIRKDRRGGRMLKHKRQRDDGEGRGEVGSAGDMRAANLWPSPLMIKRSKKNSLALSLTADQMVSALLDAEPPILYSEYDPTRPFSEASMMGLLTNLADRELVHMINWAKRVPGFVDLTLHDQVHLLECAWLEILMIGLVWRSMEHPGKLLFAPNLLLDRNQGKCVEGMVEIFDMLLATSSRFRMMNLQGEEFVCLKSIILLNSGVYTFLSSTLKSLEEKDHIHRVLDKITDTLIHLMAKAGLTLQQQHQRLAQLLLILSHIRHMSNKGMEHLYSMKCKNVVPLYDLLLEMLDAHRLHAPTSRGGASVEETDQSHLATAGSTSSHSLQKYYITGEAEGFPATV
Source text: National Center for Advancing Translational Sciences [NCATS] NIH Chemical Genomics Center [NCGC] U.S. Environmental Protection Agency [EPA] National Institutes of Environmental Health Sciences [NIEHS] National Toxicology Program [NTP] Assay overview: Estrogen receptor (ER), a member of nuclear hormone receptor plays an important role in development, metabolic homeostasis and reproduction. Two subtypes of ER, ER-alpha and ER-beta, have similar expression patterns with some uniqueness in both types. Endocrine disrupting chemicals (EDCs) and their interactions with steroid hormone receptors like ER causes disruption of normal endocrine function. Therefore, it is important to understand the effect of environmental chemicals in ER signaling pathway. For identifying ER agonists, VM7Luc4E2 cell line has been used in the current assay. VM7Luc4E2 cell line (provided by Denison MS, University of California) endogenously expresses full-length ER-alpha and is stably transfected with a plasmid containing four estrogen responsive elements (ERE) upstream of a luciferase reporter gene. This current screening for measuring luciferase reporter gene activity using VM7Luc4E2 cells against Tox21 10K library collection is a confirmation study on agonist mode screening in presence of ER-antagonist (ICI-182,780) at 10.0nM final concentration.
Assay Protocol Summary: VM7Luc4E2 cells were cultured in phenol red free assay medium containing 10% charcoal stripped FBS for 5 days prior to the assay. The cells were dispensed at 4,000 cells in 4uL of assay medium per well into white wall/solid-bottom 1536-well plates (Corning Life Sciences, Corning, NY) using a Multidrop Combi (Thermo Fisher Scientific Inc., Waltham, MA) dispenser. After the assay plates were incubated at 37C and 5% CO2 for 24hr, 1uL of 10.0nM (final concentration) ICI-182,780 or assay buffer was added using two separate tips of Flying Reagent Dispenser (FRD, Aurora Discovery, San Diego, CA). Then 23nL of compounds dissolved in DMSO at 15 concentrations and positive controls or DMSO only was transferred to the assay plates by a Pintool station (Wako, San Diego, CA). The assay plates were incubated at 37C and 5% CO2 for 22hr. For luciferase read, 4uL/well ONE-Glo reagent (Promega Corporation, Madison, WI) was added to each well using FRD and after 30min incubation at room temperature, luminescence signal was measured on ViewLux plate reader (PerkinElmer, Shelton, CT).
In the case of `O=C1c2ccccc2C(=O)N1CCc1noc(-c2ccc(CN3CCCCCC3)s2)n1`, the Potency is reported as “inactive”. For `CCOC(=O)[C@H](CCc1ccccc1)N[C@@H](C)C(=O)N(CC(=O)O)C1Cc2ccccc2C1`, the Potency was “inactive”. In the case of `O=c1[nH]c2ccc(Cl)cc2o1`, the Potency is reported as “inactive”. In the case of `CCCCCCCCCCC(=O)O`, the Potency is reported as “inactive”. For `O=Cc1c2ccccc2c(Cl)c2ccccc12`, the Potency was “inactive”. `CC(=O)Oc1ccc([N+](=O)[O-])cc1CCl` was tested, and the Potency was “inactive”. `C1COC1` was tested, and the Potency was “inactive”. With `CCOC(=O)c1ccc(O)c(O)c1` the Potency was “inactive”. For `O=C=Nc1cccc(C(F)(F)F)c1`, the Potency was “inactive”. For `CCC(C)COC(C)=O` (stereo not given), the Potency was “inactive”. For `NCCNCCO`, the Potency was “inactive”. With `Clc1ccc(Nc2nnc(Cc3ccncc3)c3ccccc23)cc1` the Potency was “inactive”. `CN1C(=O)OC(C)(C)C1=O` was tested, and the Potency was “inactive”. For `CCCC(=O)C(=O)O`, the Potency was “inactive”. For `CNC(=O)c1cnn(-c2nc(N)c3ncn([C@@H]4O[C@H](CO)[C@@H](O)[C@H]4O)c3n2)c1`, the Potency was “inactive”. `O=[N+]([O-])c1cc(C2CCCCC2)c(O)c([N+](=O)[O-])c1` was tested, and the Potency was “inactive”. With `CN1CCCC(CC2c3ccccc3Sc3ccccc32)C1` (stereo not given) the Potency was “inactive”. In the case of `O=C1c2ccccc2C(=O)C1(O)O`, the Potency is reported as “inactive”. In the case of `O=C(OCC(O)CO)c1ccccc1Nc1ccnc2cc(Cl)ccc12` (stereo not given), the Potency is reported as “inactive”. With `Nc1ncnc2c1ncn2[C@H]1CC[C@@H](CO)O1` the Potency was “inactive”. In the case of `O=C(CCc1ccc(O)cc1)c1c(O)cc(O)cc1O`, the Potency is reported as 24.9 µM (active). For `CC[C@]1(O)C[C@H]2CN(CCc3c([nH]c4ccccc34)[C@@](C(=O)OC)(c3cc4c(cc3OC)N(C=O)[C@H]3[C@@](O)(C(=O)OC)[C@H](OC(C)=O)[C@]5(CC)C=CCN6CC[C@]43[C@@H]65)C2)C1`, the Potency was “inactive”. `O=C(O)CCCCCCCCCCCBr` was tested, and the Potency was “inactive”. For `O=C=Nc1ccc(Cl)c(Cl)c1`, the Potency was “inactive”. `Cc1c(C)c2c(c(C)c1OC(=O)CCC(=O)OCCO)CC[C@@](C)(CCC[C@H](C)CCC[C@H](C)CCCC(C)C)O2` was tested, and the Potency was “inactive”. With `O=C(CCCN1CC=C(n2c(=O)[nH]c3ccccc32)CC1)c1ccc(F)cc1` the Potency was “inactive”. In the case of `c1ccc(C[n+]2cccc3ccccc32)cc1`, the Potency is reported as “inactive”. In the case of `c1cc(N(CC2CO2)CC2CO2)ccc1Cc1ccc(N(CC2CO2)CC2CO2)cc1` (stereo not given), the Potency is reported as “inactive”. With `O=C1NC(=O)c2cc([N+](=O)[O-])ccc21` the Potency was “inactive”. With `Cc1ccco1` the Potency was “inactive”. With `CCCCCCCCCI` the Potency was “inactive”. `CN1C(=O)N(c2ccccc2Br)Cc2cnc(Nc3ccc4c(c3)OCC(CO)O4)nc21` (stereo not given) was tested, and the Potency was “inactive”. In the case of `CCc1ccccc1`, the Potency is reported as “inactive”. With `C[C@H]1C[C@H](O)c2ccsc2S1(=O)=O` the Potency was “inactive”. In the case of `C=C(C)CCCC(C)CCO` (stereo not given), the Potency is reported as “inactive”. `C[C@@H]1CC(=O)NN=C1c1ccc(NN=C(C#N)C#N)cc1` was tested, and the Potency was “inactive”. `CCOc1ccccc1O[C@H](c1ccccc1)[C@H]1CNCCO1` was tested, and the Potency was “inactive”. `O[C@@H]1CO[C@H]2[C@@H]1OC[C@@H]2O` was tested, and the Potency was “inactive”. `CCC(C)(C)OC` was tested, and the Potency was “inactive”. For `C1C[C@@H]2[C@H]3CC[C@H](C3)[C@@H]2C1`, the Potency was “inactive”.
